Data published in PubChem BioAssay AID841 (Emory University Molecular Libraries Screening Center, 2007).
In all, about 140,000 compounds went through this assay and about 2,100 (1.5%) were called active. Cut-off read from the data, not from the text of the source: active = protection mostly above about 24% (no sharp cut-off); inactive = mostly below about 26%. The list comes from a sample in which actives are over-represented; it also holds similar structures and randomly drawn compounds.

test: compounds protecting cells from measles virus cytopathic effect, primary screen, measles RdRp inhibitor project, single point, MLSMR library, absorbance (AID 841); conditions: Measles virus-infected cells, CPE protection, at 4 µM, hits give high values

Protection (pct of control), inactive:
Cc1ccc(S(=O)(=O)N(NC2=NS(=O)(=O)c3ccccc32)C(=O)c2ccccc2)cc1 7.51%, C/C(CC(=O)Nc1cccc(F)c1)=N\NC(=O)C(=O)NC1CCCCC1 2.76%, O=C(COc1ccc2oc3c(c2c1)CCCC3)Nc1ccccn1 9.54%, COc1ccc(/C=C/C(=O)OCC(=O)Nc2cccc(Oc3ccccc3)c2)c(OC)c1 22.7%, CCOc1ccc(N2C(=O)/C(=C/c3ccc(C)o3)N(C)C2=S)cc1 19.4%, C/C(=N/NC(=O)c1ccc(Br)o1)c1ccc(C)o1 13%, O=C(NCC1CCCO1)c1ccc2ccccc2n1 (stereo unspecified) 9.11%, Cc1ccc(-c2cc(N)on2)cc1 16.5%, COc1ccccc1NC(=O)CSc1nnc(Cc2cccn2C)n1-c1ccc(F)cc1 15.6%, Cc1ccc(-c2nc3c(cnn3-c3ccccc3)c(=O)o2)cc1 8.52%, Cc1ccc(NC(=O)CSCC(=O)NC2CCCCC2)cc1 36.4%, COc1cc2c(cc1/C=C1/NC(=O)N(c3ccccc3)C1=O)OCO2 22.7%, Cc1ccc(-c2nc(C)sc2CC(=O)OCC(=O)Nc2c(F)cccc2F)cc1 4.46%, C=CCc1ccccc1OCC(=O)N/N=C/c1ccccc1OCC 1.64%, N#Cc1c(-c2ccc(F)cc2)cc(C2CC2)nc1SCC(=O)c1cccs1 17.3%, O=C(/C=C/c1ccc2c(c1)OCO2)NCc1ccc(F)cc1 5.86%, O=C(C/C(=N\NC(=O)c1ccccc1Br)C(F)(F)F)c1cccs1 9.78%, Cc1noc(C)c1COC(=O)Cn1c(C)nc2ccccc21 7.94%, COc1ccc(Cl)cc1C(=O)NCC#N 16.7%, CCOC(=O)c1c(-c2ccccc2)csc1NC(=S)NC(=O)c1ccccc1 9.01%, CC(=O)N1CCN(CCN=CC2=C(O)CC(C)(C)CC2=O)CC1 2.75%, Cc1cc([N+](=O)[O-])nn1CC(=O)Nc1ccc(Cc2ccncc2)cc1 3.88%, COC(=O)c1sc(N)c(C(=O)OC)c1COC(=O)CNS(=O)(=O)c1ccc(C)cc1 12.3%, NC(=O)CCC(NS(=O)(=O)c1ccc(Cl)cc1)C(=O)NCc1ccccc1Cl (stereo unspecified) 5.12%, CCn1c(C(C)NC(=O)c2ccc(C)cc2)n[nH]c1=S (stereo unspecified) 13.2%, COc1ccc(/C=C/C(=O)Nc2ccc3c(c2)OCCO3)cc1OC 18.3%, COc1ccc(OC)c(/C=N/NC(=O)CSc2nnc(C)n2-c2ccccc2)c1 6.95%, CN(CCCC(=O)Nc1nccs1)S(=O)(=O)c1ccc(Cl)cc1 15.3%, Cc1nn(Cc2ccc(Cl)cc2)c(Cl)c1/C=N/NC(=O)c1cccnc1 11.1%, N=C(N)SCc1cccc2ccccc12 32.9%, CCCCN=C(N)/C(C(=O)OCC)=C(\O)c1ccc(OC)cc1 6.3%, CSc1ccc(/C=C/C(=O)NC23CC4CC(CC(C4)C2)C3)cc1 2.59%, NC1=NC(=O)C(Cc2cccc(Cl)c2Cl)S1 (stereo unspecified) 22.3%, Cc1c(C(=O)Nc2cccc(Cl)c2)cn2c(nc3ccccc32)c1C#N 8.24%, CN1CCN(S(=O)(=O)c2ccc(NC(=S)NC(=O)C3CC3)cc2)CC1 7.47%, COc1ccc(-n2c(C)nc3c(cnn3-c3ccccc3)c2=O)cc1 1.2%, Cn1cccc1C(=O)Nc1nccs1 0.78%, Cc1cc(C)cc(OCC(=O)NNC(=O)CCN2C(=O)c3ccccc3C2=O)c1 9.19%, CC1(C)CC(=O)C2=C(C1)Nc1cc(C(=O)c3ccccc3)ccc1NC2c1ccccn1 (stereo unspecified) 2.11%, Cc1ccccc1C(OCC(O)CN1CCCCC1CCO)c1ccccc1 (stereo unspecified) 4.74%, O=S(=O)(c1ccc(F)cc1)N1CCN(C(=S)NCc2ccco2)CC1 18.5%, O=C(N/N=C/c1ccc2c(c1)OCO2)c1ccc(Cn2cc([N+](=O)[O-])cn2)o1 18.3%, Cc1ccc(C)c(NC(=O)CSc2nnc(Cc3cccn3C)n2-c2ccc(F)cc2)c1 21.3%, Cc1ccc(N=C2NC(=O)c3cccc([N+](=O)[O-])c32)cc1 8.24%, CC(C)(C)C(=O)c1cnc(Nc2ccccc2)s1 2.07%, Cc1[nH]c2ccccc2c1C(=O)COC(=O)c1c(-c2ccccc2)noc1C 3.64%, CC(=O)c1ccc(N2CCN(C(=O)c3ccc4nc[nH]c4c3)CC2)cc1 20.3%, C=C(C)c1cccc(C(C)(C)NC(=O)NC2CCCC2)c1 2.05%, CCOCC(=O)Nc1sc2c(c1C(=O)OCC)CCCC2 7.18%, COc1ccc(CN2C(=O)CC(Cc3ccc(C)cc3)C2=O)cc1OC (stereo unspecified) 7.23%, Cc1ccc(S(=O)(=O)N2CCCC2C(=O)OCc2nc3sc(C)c(C)c3c(=O)[nH]2)cc1 (stereo unspecified) 4.09%, CC1CN(S(=O)(=O)c2ccc(C(=O)Nc3sccc3C(N)=O)cc2)CC(C)O1 (stereo unspecified) 9.47%, COCCCNC(=S)NC(=O)c1ccccc1 11.7%, CCc1ccc(Oc2coc3cc(OC(=O)c4cc5ccccc5oc4=O)ccc3c2=O)cc1 5.53%, Cc1cc(Cl)ccc1OCCCC(=O)NCc1ccncc1 6.27%, Cc1nc2cc(NC(=O)CSc3nc4c(C)cccc4cc3C#N)ccc2s1 7.78%, Cc1c(C(=O)NCCN2C(=O)S/C(=C\c3cccs3)C2=O)cccc1[N+](=O)[O-] 19.9%, COc1cc(/C=C/C(=O)N2c3ccccc3Sc3ccc(C(F)(F)F)cc32)cc(OC)c1OC 2.04%, C/C(=N/NC(=S)Nc1ccccc1)c1ccc2c(c1)OCO2 20.8%, COc1ccc(NC(=O)CSc2nnc(-c3cccs3)n2Cc2ccco2)cc1OC 5.61%, COC(=O)c1ccccc1NC(=O)CSc1nnnn1C 30.8%, CCCCOc1ccc(CSC(=N)N)cc1[N+](=O)[O-] 23.1%, CCC(=O)Nc1cccc(NC(=O)c2cccnc2)c1 5.87%, Cn1c2c(c(=O)n(C)c1=O)C1c3ccccc3OCC1C(C)(C)O2 (stereo unspecified) 12.9%, CN(CC(=O)Nc1ccc(N2CCOCC2)cc1)CC(=O)Nc1ccccc1[N+](=O)[O-] 21%, C=CCNC(=O)CSc1nc2sc(C)c(C)c2c(=O)[nH]1 1.51%, Cc1ccc(NC(=S)N2CCN(c3ncccn3)CC2)cc1C 12.6%, Cn1ncc2c(Nc3cccc4ccccc34)ncnc21 3.59%, Cc1cc(NS(=O)(=O)c2ccc(NC(=S)NC(=O)c3ccc(F)cc3Cl)cc2)no1 9.68%, O=C(CSc1ccc(-c2ccc(F)cc2)nn1)Nc1ccc2c(c1)OCCO2 9.34%, COc1ccc(-n2c(C)cc(C(=O)COC(=O)c3cc(OC)c(OC)cc3NC(=O)c3cccs3)c2C)cc1 5.86%, COc1ccc(C(=O)Nc2sc(C)c(C)c2CN2CCOCC2)cc1 13.1%, CCCOC(=O)c1ccc(N2C(=O)c3ccccc3C2=O)cc1 1.17%, O=[N+]([O-])c1ccccc1SNc1ccccn1 4.84%, CNC(=S)N/N=C/c1ccc(OCc2ccccc2)c(Br)c1 4.55%

Protection (pct of control), active:
CN1CCN(S(=O)(=O)c2ccc(NC(=O)C3CCCO3)cc2)CC1 (stereo unspecified) 28.4%, COc1ccc(C(F)(F)F)cc1N/C=C\c1nnnn1-c1ccc(C)cc1 30.4%, CSCc1cc(N2CCOCC2)nc(SCc2ccc(Cl)cc2Cl)n1 71.8%, CCOc1ccc(S(=O)(=O)n2ccnc2)c2ccccc12 40.7%, CCOc1ccccc1C1C(C(=O)OC)=CN(C)C=C1C(=O)OC 48.9%, CCC(=O)Nc1sc(C(=O)N2CCCCC2)c(C)c1C#N 34.3%, COc1cc(C2CC(=O)c3cnc(NC(C)=O)nc3C2)cc(OC)c1OC (stereo unspecified) 62.5%, O=C(/C=C/Nc1ccccc1)c1cnc(-c2ccccc2)s1 62.4%, COc1ccc(Oc2c(Cl)cnn(-c3ccccc3)c2=O)cc1 42.2%, CCOC(=O)N1CCN(C(=O)Cc2ccc(-n3c(=S)[nH]c4ccccc4c3=O)cc2)CC1 49%, COc1ccc(S(=O)(=O)Nc2ccc(F)cc2)c(C)c1C 62%, CCOc1ccc(Nc2nc(Cc3nnc(SCC(=O)c4ccc(C)cc4)o3)cs2)cc1 31.3%, Cc1ccc(C(=O)/C=C/c2c(C)nn(-c3ccccc3)c2Cl)cc1 60.1%, CCN(CC)S(=O)(=O)c1ccc(C)c(NC(=O)COc2ccc(Br)cc2Cl)c1 52.8%, O=C1CCCC2=C1C(c1ccccc1)n1c(s/c(=C/c3cccc(F)c3)c1=O)=N2 (stereo unspecified) 48.1%, O=C(Nc1ccccc1)N1CCN(Cc2ccccc2)CC1 65.6%, CS(=O)(=O)c1ccc2nc(NC(=O)C3CCCCC3)sc2c1 38.1%, COC(=O)c1ccc(NC(=O)CSc2nnc(Cc3cccn3C)n2-c2ccc(F)cc2)cc1 43.4%, Cc1ccnc(N2CCCC(C(=O)Nc3cc(F)ccc3C)C2)n1 (stereo unspecified) 46.4%, Cc1ccccc1CSc1nnc(Cn2c(=O)sc3ccccc32)n1C 42.8%, CCOc1cc(C(=O)Nc2c(C)ccc3nsnc23)cc(OCC)c1OCC 37.8%
